The values below come from PubChem BioAssay (NCI).

Assay in all cases: NCI-60 one-dose screen, 48 h (100 = growth as untreated, 0 = no growth, -100 = all killed)
Common to all, as to settings: 10 µM unless noted

Assay [1] concerns HCT-15 colon.
For assay [2], the system named is HT29 colon.
Assay [3] relates to SNB-75 CNS.
Assay [4] deals with SNB-19 CNS.
For assay [5], the system named is U251 CNS.
In assay [6] the test system is PC-3 prostate.
In assay [7] the test system is SK-MEL-5 melanoma.
The subject of assay [8] is UACC-62 melanoma.
In assay [9] the test system is LOX IMVI melanoma.
The subject of assay [10] is SK-MEL-28 melanoma.

Structures are written as SMILES. Compounds without any hit were thinned out: in the full panel of roughly 83,000, 20% have a hit.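 Values shown are percent growth following 48 h exposure of cells in 96-well plates to a single concentration of compound; below 10 was considered active.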 Values without a mark were called inactive. The source made the active and inactive calls.

Consider `Oc1ccc(CNNc2ccnc3c(O)cccc23)c2cccnc12`, for which the growth in assay [1] is 23.9%; in assay [2] it was 73.8%; in assay [3], 54.9%; in [4], 29.7%; in assay [5], 25.8%; in assay [6], 29.7%. The growth in [7] is -20.2% (active); in assay [8] it was 24.6%; in [9], 16.4%; in assay [10], 49.7%.
Take `COc1ccccc1Nc1nnc(-c2ccc(Cl)cc2)o1`: the growth in assay [1] was 33.1%; in assay [2], 16.1%; in assay [3], 55.1%; in [4], 46.4%; in [5] it was 34.4%; in [6] it was 56.7%. For the same compound, the growth in assay [7] was 37.6%; in [8] it was 51.8%; in assay [9] it was 51.7%; in assay [10], 64%.
As for `COc1ccc(Sc2[nH]c(C(C)=O)c3ccccc23)cc1`, the growth is 53.9% in assay [1]; 47.6% in [2]; 48.1% in [3]; 67.1% in assay [4]; 76% in assay [5]; 52.1% in assay [6]. Also, the growth is 45.1% in assay [7], 47.1% in assay [8], 71.9% in assay [9] and 84.1% in assay [10].
Regarding `C=C1C(=O)O[C@H]2[C@H]1CC/C(COC(=O)CCCCCCC(=O)OC/C1=C/CC[C@@]3(C)O[C@H]3[C@H]3OC(=O)C(=C)[C@@H]3CC1)=C\CC[C@@]1(C)O[C@@H]21`, the growth in assay [1] is 0.887% (active); in assay [2] it was 3.75% (active); in assay [3], 63.1%; in [4], 65.9%; in assay [5], 44.1%; in assay [6], 36.1%. The growth in [7] is 36.5%; in [8], 42.3%; in assay [9], -10.8% (active); in assay [10], 48.8%.
Take `NC(=O)C(O)(c1ccccc1)c1ccccc1`: the growth in assay [1] was 101%; in assay [2], 92.3%; in [3], 89%; in assay [4], 99.4%; in assay [5], 101%; in [6], 87.3%. Besides, the growth was 106% in [7], 95.9% in assay [8], 100% in [9] and 112% in [10].
For `CN(C)CSc1nc2ccccc2s1`, the growth was 97.9% in [1]; 95% in [2]; 75.2% in assay [3]; 110% in assay [4]; 103% in [5]; 74.8% in assay [6]. Also, the growth is 96.9% in assay [7], 95.9% in [8], 90% in assay [9] and 108% in assay [10].
With `O=C(O)c1cn(C2CC2)c2cc(N3CCN(Cc4nnc(Nc5ccccc5)o4)CC3)c(F)cc2c1=O`, the growth in assay [1] was 101%; in assay [2], 93.8%; in assay [3], 82.2%; in assay [4], 108%; in assay [5], 105%; in assay [6], 105%. Further, the growth was 106% in assay [7], 100% in assay [8], 87.9% in assay [9] and 100% in [10].
On to `Cc1cc2ccccc2c[n+]1CC(=O)c1ccc(-c2ccccc2)cc1`, for which the growth in [1] was 84%; in assay [2] it was 24.8%; in [3], 61.4%; in [4] it was 58.8%; in assay [5], 42.7%; in assay [6] it was 29.7%. In addition, the growth is 21.6% in assay [7], 71.2% in assay [8], 54% in [9] and 84% in [10].
With `CC(C)Cc1cc(CNC(=O)C2[C@H]3CN(C(=O)c4ccccc4)C[C@@H]23)nn1-c1ccccc1` (stereo not given in full), the growth is 99.3% in [1]; 66.5% in assay [2]; 105% in [3]; 107% in assay [4]; 90.1% in assay [5]; 90.8% in [6]. Besides, the growth in assay [7] was 99%; in assay [8], 88.2%; in assay [9], 91.9%; in assay [10], 93.5%.
As to `C#CC[C@@H]1C[C@]2(C)[C@H]3CC[C@@H]4[C@H]5[C@H](C(=C)C)CC[C@]5(C(=O)O)CC[C@@]4(C)[C@]3(C)CC[C@H]2C(C)(C)[C@H]1O`, the growth was 32% in [1]; 35.9% in [2]; -8.42% (active) in [3]; 56.8% in assay [4]; 26.3% in assay [5]; 4.77% (active) in assay [6]. For the same compound, the growth in [7] is 74.5%; in [8], 72.2%; in assay [9] it was 44.3%; in assay [10], 92%.
Regarding `CCn1cc(C(=O)O)c(=O)c2cc(F)c(N3CCN(CC(=O)Nc4ccc(/C(C)=N/OC)cc4)CC3)cc21`, the growth in assay [1] is 90.5%; in [2], 94%; in assay [3], 76.8%; in assay [4], 91.7%; in [5] it was 94.3%; in assay [6] it was 85.5%. The growth in assay [7] was 96.4%; in assay [8], 90.5%; in assay [9], 80%; in [10] it was 100%.
For `Cc1ccn2c3c(c(C(=O)O)c2c1)C(=O)c1ccccc1C3=O`, the growth is 58.8% in assay [1]; 39.5% in [2]; 87.8% in [3]; 50.4% in [4]; 74.9% in [5]; 84.8% in assay [6]. For the same compound, the growth in assay [7] was -98.9% (active); in assay [8], 0.126% (active); in assay [9], 48.9%; in assay [10], 46%.
Regarding `NC(=N\N=C\c1ccccc1O)/C(N)=N/N=C/c1ccccc1O`, the growth is 66% in assay [1]; 73.8% in assay [2]; 84.4% in assay [3]; 84.4% in assay [4]; 82.7% in assay [5]; 56.1% in assay [6]. Further, the growth was 84.6% in [7], 68.9% in [8], 48.6% in assay [9] and 90.5% in assay [10].
For the compound `Nc1ccc2c(c1)C(=O)C(=O)c1c-2nc2ccccn12`, the growth was -29.8% (active) in assay [1]; 76.1% in [2]; 37.5% in [3]; 9.2% (active) in [4]; 9.14% (active) in assay [5]; 24% in assay [6]. Also, the growth in assay [7] was -99.8% (active); in assay [8], -85.3% (active); in assay [9], -12.7% (active); in assay [10], -28.9% (active).
For the compound `COc1ccccc1-c1ccc2nc(NC(=O)Nc3cc(C(F)(F)F)cc(C(F)(F)F)c3)sc2c1`, the growth in assay [1] is 9.74% (active); in assay [2], 4.76% (active); in assay [3] it was 8.11% (active); in assay [4], 25.1%; in assay [5], 12.5%; in assay [6], 13.5%. Moreover, the growth is -86.1% (active) in assay [7], 10.8% in assay [8], 5.02% (active) in [9] and 31.1% in assay [10].
`CCCCc1n(Cc2ccc3ccccc3n2)cc[n+]1Cc1ccc2ccccc2c1`: the growth was 76.7% in assay [1]; -8.3% (active) in [2]; 15.7% in assay [3]; 7.08% (active) in assay [4]; 5.73% (active) in assay [5]; 1.01% (active) in assay [6]. Moreover, the growth in [7] was -94.3% (active); in assay [8] it was -57.7% (active); in assay [9] it was -26.5% (active); in assay [10], 0.554% (active).
Turning to `C=C1C(=O)O[C@H]2[C@H]1CC/C(COC(=O)c1cc3ccccc3o1)=C\CC[C@@]1(C)O[C@@H]21`, the growth in [1] is -68.6% (active); in assay [2] it was -49.6% (active); in assay [3] it was 76.5%; in assay [4] it was 16.7%; in [5], 15.4%; in [6], -8.8% (active). The growth in assay [7] is 7.03% (active); in assay [8] it was -37.7% (active); in assay [9], -89.3% (active); in assay [10], -48% (active).
Consider `O=C(Nc1cc(=O)[nH]c(=O)[nH]1)C(Cl)Cl`, for which the growth in assay [1] is 103%; in assay [2], 102%; in assay [3] it was 96.9%; in assay [4] it was 99%; in assay [5] it was 99.5%; in [6], 92%. The growth in assay [7] is 102%; in assay [8], 88.9%; in assay [9], 100%; in [10], 111%.
Take `Oc1c(CCl)cc(Cl)cc1Cc1cc(Cl)cc(Cc2cc(Cl)cc(CCl)c2O)c1O`: the growth is 12.8% in assay [1]; 56.9% in assay [2]; 56.8% in [3]; 27.6% in assay [4]; 31.7% in assay [5]; 17.9% in assay [6]. Also, the growth in assay [7] was -1.94% (active); in assay [8], 4.56% (active); in assay [9] it was 47.7%; in assay [10] it was 30%.
With `COc1cc(C)ccc1Oc1nc(Nc2ccc(N3CCOCC3)cc2)ncc1N=Cc1cc(C(F)(F)F)cc(C(F)(F)F)c1`, the growth in assay [1] was 92%; in assay [2] it was 64.5%; in assay [3] it was 40.1%; in assay [4], 94.4%; in [5] it was 71.5%; in assay [6], 77.4%. In addition, the growth in assay [7] is 91%; in [8] it was 81%; in [9] it was 61.3%; in [10], 96.7%.
For the compound `CCCn1cc(/C=N\N=C2\C(=O)Nc3ccc(C)cc32)c2ccccc21`, the growth in assay [1] is 23%; in assay [2], 17.1%; in assay [3] it was 85.6%; in [4], 63.3%; in [5], 40%; in [6], 18%. Also, the growth is 49.1% in assay [7], 40.4% in assay [8], 4.42% (active) in assay [9] and 59.4% in assay [10].
As for `O=C(Nc1cc(Br)ccn1)c1cc2cc(Nc3nc(-c4ccccc4)nc4ccccc34)ccc2oc1=O`, the growth in [1] is 107%; in [2], 104%; in assay [3], 92.3%; in assay [4], 107%; in assay [5], 107%; in [6] it was 93.6%. The growth in assay [7] is 101%; in [8], 103%; in [9], 83.8%; in assay [10], 114%.
For `C=C(C)[C@@H]1CC[C@]2(C(=O)N=C=S)CC[C@]3(C)[C@H](CC[C@@H]4[C@@]5(C)CCC(=O)C(C)(C)[C@@H]5CC[C@]43C)[C@@H]12`, the growth in [1] was 20.3%; in assay [2], 15.5%; in assay [3], 43.6%; in assay [4], 28.1%; in assay [5], 23.9%; in assay [6], 20.8%. Also, the growth was 77.7% in assay [7], 44.5% in assay [8], 41.4% in assay [9] and 66% in assay [10].
For `COc1ccc2nc(-c3ccc(OC)c(OC)c3)cc(-c3nnc(SCC(=O)Nc4ccc(C(C)=O)cc4)o3)c2c1`, the growth is 100% in assay [1]; 105% in assay [2]; 91.6% in assay [3]; 101% in assay [4]; 97.7% in assay [5]; 95% in assay [6]. The growth was 94.1% in assay [7], 102% in assay [8], 102% in assay [9] and 113% in [10].
In the case of `CCc1ccc(OCc2ccccc2C(=O)Nc2ccc3nc(C)cc(N)c3c2)cc1`, the growth in assay [1] is -75.4% (active); in assay [2], -87.4% (active); in assay [3], -95.1% (active); in assay [4] it was -80.6% (active); in assay [5], -90.9% (active); in [6], -88.1% (active). For the same compound, the growth in assay [7] is -90.5% (active); in assay [8], -92.6% (active); in assay [9], -83.9% (active); in assay [10], -93.9% (active).
For `COc1cc2c(Nc3ccc(NC(=O)Nc4ccc(Cl)c(C(F)(F)F)c4)c(Cl)c3)ncnc2cc1OCCCN1CCN(C)CC1`, the growth in assay [1] was 86.7%; in assay [2] it was 1.14% (active); in [3], 31.3%; in assay [4], -79% (active); in assay [5] it was -89.5% (active); in assay [6] it was -25.3% (active). The growth was -44.6% (active) in [7], 0.23% (active) in assay [8], -88.3% (active) in [9] and 36.1% in [10].
